SMN2 splice up – increases expression of the SMN2 splice variant; HEK293 SMN2-luciferase splicing reporter, luminescence, 30-36 h; Potency, µM (top dose mostly 46.1 µM), without a hit: at the highest dose activity change, positive = activation, most hits filed as activators; actives 2.8% (n = 210,000); AID 1458; note: % of control where 0% means no effect; nearly all actives have a fitted effect of over 55% in size
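HEK293 cells carry an SMN2 minigene-luciferase reporter in which exon 7 inclusion puts luciferase in frame. Cells were seeded at 2000 cells/well, attached for 10-12 hours, then exposed to compounds for 30-36 hours at 37C before ONE-Glo luminescence.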
ELG1 genotoxic – genotoxicity induction in ELG1-luciferase HEK293T cells | HEK293T ELG1-luciferase reporter, luminescence, 16 h | Potency, µM (highest dose often 46 µM), without a hit: top-dose activity change, positive = activation, actives largely listed as activators | actives 1.3% (n = 330,000) | AID 504466; note: % of control where 0% means no effect; nearly all actives have a fitted effect of over 60% in size
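DMSO vehicle served as control against compound-treated ELG1-luciferase HEK293T cells; exposure lasted 16 hr at 37 °C and 5% CO2, followed by ONE-Glo luminescence detection after 30 min.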
FLuc modulator – inhibits or activates purified firefly luciferase, miR-21 counter-screen. P08659. purified FLuc, Km substrates, luminescence inhibition. actives 6.9% (n = 360,000). AID 588342. Potency, µM (highest dose often 57.5 µM), inactives show at the highest dose activity change, negative = inhibition, hits mostly inhibitors;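 note: plate controls were vehicle for no effect and reference inhibitor for full effect; nearly all actives have a fitted effect of over 55% in size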
Target sequence (P08659 whole entry, looked up): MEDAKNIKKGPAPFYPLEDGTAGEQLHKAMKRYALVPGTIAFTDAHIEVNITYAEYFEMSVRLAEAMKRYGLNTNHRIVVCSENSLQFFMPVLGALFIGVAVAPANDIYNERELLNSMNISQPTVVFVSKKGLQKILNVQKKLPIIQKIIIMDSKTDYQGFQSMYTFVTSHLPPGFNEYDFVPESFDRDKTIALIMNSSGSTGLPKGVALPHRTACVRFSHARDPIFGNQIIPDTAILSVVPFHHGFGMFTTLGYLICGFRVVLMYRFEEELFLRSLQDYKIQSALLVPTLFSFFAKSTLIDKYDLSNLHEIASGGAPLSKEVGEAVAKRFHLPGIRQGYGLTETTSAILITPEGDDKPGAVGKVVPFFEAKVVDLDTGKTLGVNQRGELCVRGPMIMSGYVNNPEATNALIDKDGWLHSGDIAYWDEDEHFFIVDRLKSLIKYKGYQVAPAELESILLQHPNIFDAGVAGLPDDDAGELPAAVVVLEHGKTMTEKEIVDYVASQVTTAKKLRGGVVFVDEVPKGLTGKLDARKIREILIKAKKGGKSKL
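Purified P. pyralis luciferase, 10 nM final, with Km-level 10 uM D-luciferin and 10 uM ATP in 50 mM Tris acetate pH 7.5, 10 mM Mg acetate, 0.01% Tween-20, 0.05% BSA; 6-point qHTS titration about 60 µM downward; luminescence read.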
Rab9 prom act – Rab9 promoter activation | actives 2.8% (n = 320,000) | Potency, µM (highest dose often 9.22 µM), inactives show at the highest dose activation, negative = inhibition, most hits filed as activators | Huh7 Rab9 promoter-luciferase reporter, luminescence, 24 h; note: % of control where 0% means no effect; nearly all actives have a fitted effect of over 60% in size
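Luminescence read-out: Huh7 cells stably expressing Rab9-luciferase, treated 24 h with compound at 37 °C, then lysed with luciferase reagent for 10 min at ambient before reading.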
NPC1 promoter act – activators of NPC1 promoter | Huh7 NPC1 promoter luciferase reporter, 24 h | Potency, µM (doses to about 9.22 µM), without a hit: at the highest dose activation, hits mostly activators | actives 2.4% (n = 320,000); note: % of control where 0% means no effect; nearly all actives have a fitted effect of over 60% in size
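Stably transfected Huh7 (NPC1 promoter→luciferase), 1500 cells/well in Opti-MEM + 10% FBS, 2 h settle, then compound 24 h at 37 °C. Luminescence after 10 min with Amplite reagent.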
* marks the source's active call; other numbers are inactive results; ? = inconclusive; . = no result shown; [ ] = remark or other dose. Rows were chosen to be rich in hits. Some 7.4% of all compounds tested hit in one or more screens of this group. Calls come from the whole dose curve; as a rule, active = well fitted curve in the direction sought with a large enough effect; inconclusive = small, poorly fitted or top-dose-only effect, or another doubt; inactive = no such curve, though single readings can be large; an effect the other way counts as inactive or inconclusive. Potency is the fitted concentration of half-maximal effect.

SMILES	SMN2 splice up	ELG1 genotoxic	FLuc modulator	Rab9 prom act	NPC1 promoter act
Nc1c2c(=O)oc(-c3ccccc3)cc2nn1-c1ccccc1	12.6µM*	?	4.78µM*	0.708µM*	?
c1ccc(-c2cc(-c3ccccc3)on2)cc1	.	5.8µM*	0.757µM*	1.41µM*	1.41µM*
CC(C)c1ccc(CNc2ccc([N+](=O)[O-])cn2)cc1	15.8µM*	?	9.53µM*	?	?
COc1ccccc1/C=C/C=N/NC(=O)Cc1cccn1C	?	15.1%	?	4.2%	11.1%
O=C(O)c1ccccc1CSc1nc2ccccc2o1	?	?	10.7µM*	?	4.47µM*
CCC(=O)N/N=C/c1ccc(-c2ccc(Cl)cc2)o1	.	17.8%	15.1µM*	30.0%	0.5%
O=C(NCCc1ccccc1)c1ccc2c(c1)nc1n2CCOC1	.	.	5.36µM*	.	.
CC1CCC(NC(=O)C(=O)Nc2ccc3c(c2)OCO3)CC1 (configuration not stated)	.	4.11µM*	7.57µM*	0.708µM*	2µM*
CCCC(=O)Nc1nc2ccc(NC(=O)c3ccc(Br)o3)cc2s1	?	-7.2%	-1.7%	8.9%	11.0%
CCOc1ccc2nc(N3CCCC(C(=O)NCC4CCCO4)C3)sc2c1 (configuration not stated)	.	12.5%	4.78µM*	?	?
OC(CN1CCN(c2ccccc2Cl)CC1)c1ccccc1 (configuration not stated)	.	1.5%	1.9%	0.7%	0.6%
Cn1nnc(-c2ccc(OCc3ccccc3F)cc2)n1	8.91µM*	9.2µM*	1.9µM*	1µM*	0.631µM*
COc1ccc(/C=C2\CCC/C(=C\C=N\N(C)C)C2=O)cc1	-19.4%	4.8%	10.7µM*	19.4%	6.1%
COC(=O)c1sccc1NC(=O)Nc1cc(OC)ccc1OC	.	3.4%	-0.5%	5.3%	0.3%
CC(=O)Nc1c(C(=O)Nc2cccc(C)c2)nnn1-c1ccc(C)cc1	8.8%	.	16.9µM*	.	.
O=C(Nc1nc2ccccc2[nH]1)c1cc(F)cc(F)c1	.	?	2.69µM*	0.631µM*	1.78µM*
O=C1N=C(N2CCOCC2)S/C1=C/c1cccs1	5.8%	4.9%	?	-2.1%	1.9%
O=C(COc1ccc(Br)cc1)N1CCN(c2ncccn2)CC1	.	1.1%	.	3.9%	-4.8%
O=C(CN1C(=O)S/C(=C\c2cccs2)C1=O)Nc1ccc(C(=O)O)c(O)c1	.	-1.3%	23.9µM*	8.3%	1.3%
O=C(Nc1ccc(Br)cc1)c1ccc2ncsc2c1	.	1.64µM*	5.36µM*	0.355µM*	0.398µM*
O=C(CC1CCCCC1)Nc1ccc(-c2ccc3nncn3n2)cc1	-13.7%	6.9%	-0.6%	2.0%	-2.1%
CCCCC/C=C\C/C=C\C/C=C\C/C=C\CCCCCC(=O)NC(C)C(=O)O (configuration not stated)	5.9%	.	.	.	.
Cc1ccc(C)c(OCCC(=O)N(C)CC(=O)Nc2c(C)cccc2C)c1	.	1.8%	4.5%	-6.9%	0.4%
O=C(c1cnc(N2CCCCC2)c2ccccc12)N1CCN(c2ccc(Cl)cc2)CC1	.	.	-10.1%	.	.
CC1(C)CC(=O)C(C(c2ccncc2)C2C(=O)CC(C)(C)CC2=O)C(=O)C1	-3.0%	-0.4%	1.6%	-2.3%	1.6%
SMILES	SMN2 splice up	ELG1 genotoxic	FLuc modulator	Rab9 prom act	NPC1 promoter act
COc1ccc(C(=O)Nc2ccccc2C(=O)N/N=C/c2ccccn2)cc1OC	.	20.6µM*	0.849µM*	-14.1%	-8.4%
CC(=O)N1CCN(C(=O)COC(=O)COc2c(C)cc(C)cc2C)CC1	.	-0.4%	8.6%	-8.4%	1.3%
COc1ccc(C(=O)/C=C/Nc2ccccn2)c(OC)c1	.	1.83µM*	3.38µM*	0.891µM*	0.562µM*
COc1ccc2nc3oc(C(=O)N4CCC(C(N)=O)CC4)cc3cc2c1	23.4%	9.7%	-26.6%	19.1%	20.7%
O=C(N/N=C\c1cc([N+](=O)[O-])ccc1N1CCOCC1)c1ccccn1	-11.2%	10.3%	3.4%	-5.3%	-1.6%
COc1ccc(/C=N/NC(=O)CNC(=O)c2ccc3c(c2)OCCO3)c(C(=O)O)c1OC	.	0.1%[9.26 µM]	23.9µM*	0.2%	0.6%
CCNC(=S)NNC(=O)c1cc(-c2cccc(OCC)c2)nc2ccccc12	16.2%	?	1.35µM*	17.1%	11.8%
CCCCNC(=O)CCCn1c(=O)c2ccccc2n(Cc2ccc(Cl)cc2)c1=O	14.7%	.	-1.3%	.	.
